Source: PubChem BioAssay (Tox21)
Where “and” joins values, the source holds several entries; their conditions need not be identical. Equal entries are not always repeated. Records with an inconclusive call do not appear. Calls of active or inactive are those of the source. Unless noted, the call rests on the fitted dose curve; in most records, active means well fitted curve in the direction sought with a large enough effect in the repeat runs; inconclusive means weak or mixed curves; inactive means no such curve, though single readings can be large; an effect the other way counts as inactive or inconclusive.

Experiments:
[1] = qHTS assay for identifying genotoxic compounds that show differential cytotoxicity against isogenic chicken DT40 cell lines with known DNA damage response pathways - wild type cell line (AID 743012); further: nearly all actives have a fitted effect of over 60% in size; further: potency means the concentration at half of the fitted maximal effect
How it was run: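 Endpoint: CellTiter-Glo luminescence, 30 min RT. Cells: wild type DT40, 300/well. Exposure: compounds in DMSO, 40 h, 37 C/5% CO2, after ~0.5 h pre-incubation.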

[2] = qHTS assay for identifying genotoxic compounds that show differential cytotoxicity against isogenic chicken DT40 cell lines with known DNA damage response pathways - Rev3 mutant cell line (AID 743014); further: nearly all actives have a fitted effect of over 55% in size; further: potency means the concentration at half of the fitted maximal effect
[3] = qHTS assay for identifying genotoxic compounds that show differential cytotoxicity against isogenic chicken DT40 cell lines with known DNA damage response pathways - Rad54/Ku70 mutant cell line (AID 743015); further: nearly all actives have a fitted effect of over 60% in size; further: potency means the concentration at half of the fitted maximal effect
[4] = qHTS assay to identify small molecule antagonists of the androgen receptor (AR) signaling pathway - cell viability counter screen (AID 743033; further: nearly all actives have a fitted effect of over 45% in size; further: potency means the concentration at half of the fitted maximal effect)
[5] = biological target: Androgen receptor (Homo sapiens) (UniProt P10275); assay: qHTS assay to identify small molecule antagonists of the androgen receptor (AR) signaling pathway (AID 743035; active means well fitted inhibition curve with a large enough effect in the signal ratio in the repeat runs, not every such curve was filed as active; the % refers to the signal ratio; further: potency means the concentration at half of the fitted maximal effect)
Chain of Androgen receptor (Homo sapiens) (P10275 whole entry, looked up): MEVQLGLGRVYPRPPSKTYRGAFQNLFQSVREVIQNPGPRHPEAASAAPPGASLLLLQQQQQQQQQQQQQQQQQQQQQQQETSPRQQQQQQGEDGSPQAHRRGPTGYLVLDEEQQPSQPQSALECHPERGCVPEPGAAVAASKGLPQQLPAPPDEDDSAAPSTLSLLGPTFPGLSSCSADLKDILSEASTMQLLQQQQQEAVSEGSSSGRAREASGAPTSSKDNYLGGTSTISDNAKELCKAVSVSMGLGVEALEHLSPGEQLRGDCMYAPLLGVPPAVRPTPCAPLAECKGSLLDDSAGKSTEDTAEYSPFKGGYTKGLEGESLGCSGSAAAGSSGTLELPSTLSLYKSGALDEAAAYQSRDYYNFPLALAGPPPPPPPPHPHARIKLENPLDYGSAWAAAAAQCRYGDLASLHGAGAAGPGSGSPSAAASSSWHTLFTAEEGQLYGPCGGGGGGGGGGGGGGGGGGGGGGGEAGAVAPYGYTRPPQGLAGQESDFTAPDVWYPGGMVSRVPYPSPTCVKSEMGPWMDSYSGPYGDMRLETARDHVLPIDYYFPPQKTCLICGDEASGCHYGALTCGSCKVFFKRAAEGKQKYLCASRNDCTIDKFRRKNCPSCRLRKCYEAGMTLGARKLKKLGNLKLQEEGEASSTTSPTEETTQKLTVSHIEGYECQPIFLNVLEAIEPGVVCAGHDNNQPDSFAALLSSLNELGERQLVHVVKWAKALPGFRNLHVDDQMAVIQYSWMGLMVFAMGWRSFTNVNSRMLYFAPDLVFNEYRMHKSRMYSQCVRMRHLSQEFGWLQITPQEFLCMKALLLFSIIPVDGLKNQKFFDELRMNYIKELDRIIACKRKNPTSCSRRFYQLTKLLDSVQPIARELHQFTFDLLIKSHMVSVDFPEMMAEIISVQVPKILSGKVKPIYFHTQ
How it was run: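 R1881 agonist challenge of a HEK293 UAS-beta-lactamase AR reporter line in the presence of compound (16 h, 37C); signal taken as FRET fluorescence after 2 h with LiveBLAzer B/G substrate at room temperature.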

[6] = biological target: Androgen receptor (Homo sapiens) (UniProt P10275); assay: qHTS assay to identify small molecule agonists of the androgen receptor (AR) signaling pathway (AID 743036; active means well fitted activation curve with a large enough effect in the signal ratio in the repeat runs, with a control signal flat, not every such curve was filed as active; the % refers to the signal ratio)
How it was run: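 Following a 4 h settling period, AR-UAS-bla HEK293 cells were dosed with compounds for 16 h at 37C. A 2 h room-temperature incubation with LiveBLAzer B/G FRET substrate preceded the fluorescence measurement.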

[7] = biological target: Androgen receptor (Homo sapiens) (UniProt P10275); assay: qHTS assay to identify small molecule agonists of the androgen receptor (AR) signaling pathway using the MDA cell line (AID 743040; further: nearly all actives have a fitted effect of over 20% in size)
How it was run: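 Cell-based luciferase reporter: MDA-kb2, MMTV promoter (AR + GR response elements). 16 h compound exposure at 37C; ONE-Glo, 30 min RT, luminescence.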

[8] = qHTS assay to identify small molecule antagonists of the androgen receptor (AR) signaling pathway using the MDA cell line - cell viability counter screen (AID 743041; further: nearly all actives have a fitted effect of over 45% in size; further: potency means the concentration at half of the fitted maximal effect)
How it was run: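 In this qHTS counter assay, fluorescence intensity after CellTiter-Fluor addition indicated viability of MDA-kb2 AR-luc cells given compounds and R1881 for 16 h at 37C.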

[9] = qHTS assay to identify small molecule antagonists of the glucocorticoid receptor (GR) signaling pathway - cell viability counter screen (AID 720693); further: nearly all actives have a fitted effect of over 55% in size
[10] = biological target: Androgen receptor (Homo sapiens) (UniProt P10275); assay: qHTS assay to identify small molecule antagonists of the androgen receptor (AR) signaling pathway using the MDA cell line (AID 743042; further: nearly all actives have a fitted effect of over 55% in size; further: potency means the concentration at half of the fitted maximal effect)
How it was run: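 MDA-kb2 cells (human breast carcinoma, stably carrying an MMTV-luciferase reporter responsive to AR and GR) were plated at 3,000 cells/well and preincubated 5 hr at 37C, then given compound plus R1881 agonist for 16 h. ONE-Glo luminescence was read.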

Measured: Potency

CCCCC(O)(Cn1cncn1)c1ccc(Cl)cc1Cl (centres undefined)
inactive: [6] | [7] | [8]
active: [1] 15.3 µM | [2] 13.7 µM | [3] 13.7 µM | [4] 48.9 µM | [5] 17.4 µM

CCCC(Cn1cncn1)c1ccc(Cl)cc1Cl (centres undefined)
active: [1] 5.45 µM | [2] 6.11 µM | [3] 10.9 µM

Clc1cc(C(Cl)(Cl)Cl)cnc1Cl
inactive: [1] | [2] | [3] | [4] | [8]

O=C1c2ccccc2C(=O)C1C(=O)C(c1ccccc1)c1ccccc1
inactive: [9] | [4] | [8]

O=C(CCl)c1ccc(Cl)cc1Cl
active: [1] 668 nM and 1.72 µM | [2] 1.06 µM and 2.73 µM and 17.1 µM | [3] 944 nM and 2.43 µM
not listed: [5] | [9]
inactive: all other assays above

CC(=O)c1cc2c(cc1C)C(C)(C)C(C)CC2(C)C (centres undefined)
inactive: [9] | [4] | [8]

O=C(Nc1ccccc1)Nc1ccnc(Cl)c1
inactive: [7]
active: [2] 15.4 µM | [3] 13.7 µM | [4] 38.9 µM | [10] 30.6 µM

O=C(O)C1(c2ccc3c(c2)OC[C@H](Cc2ccc(-c4ccccc4)cc2)[C@H]3O)CCCC1
active: [1] 61.1 µM | [2] 61.1 µM | [3] 61.1 µM

COCCOCCO
inactive: [4] | [8]
active: [3] 61.1 µM

ClP(Cl)(Cl)(Cl)Cl
inactive: [9] | [4] | [8]

N#CCC#N
inactive: [9] | [4] | [7] | [8] | [10]

CN(C)c1ccc(N(C)C)cc1
inactive: [9] | [4] | [8]

COc1nn(CSP(=S)(OC)OC)c(=O)s1
active: [1] 19.3 µM | [2] 45.8 µM | [3] 50.5 µM

CC1(C)CCC(Cc2ccc(Cl)cc2)C1(O)Cn1cncn1 (centres undefined)
active: [1] 27.3 µM | [2] 15.4 µM | [3] 27.3 µM

IC(I)=C(I)I
active: [1] 0.611 µM | [2] 1.22 µM | [3] 1.22 µM | [4] 12.3 µM | [10] 19.3 µM
inactive: [6] | [7]

CCOP(=S)(OCC)Oc1cc(Cl)c(Br)cc1Cl
inactive: [9] | [4] | [6] | [7] | [8] | [10]

CO/C=C(/C(=O)OC)c1ccccc1COc1cccc(C(F)(F)F)n1
inactive: [8]
active: [1] 0.0769 µM | [2] 0.0769 µM | [3] 0.0485 µM | [4] 3.46 µM

NC(=O)C(Cl)(Cl)Cl
inactive: [1] | [2] | [3] | [4] | [8]

CO[C@@H]1[C@H](OC(=O)NC(=O)CCl)CC[C@]2(CO2)[C@H]1[C@@]1(C)O[C@@H]1CC=C(C)C
inactive: [9] | [4] | [7] | [8] | [10]

CN1C(=O)C(O)N=C(c2ccccc2)c2cc(Cl)ccc21 (centres undefined)
inactive: [9] | [4] | [8]

C=CC[C@]1(O)CC[C@H]2[C@@H]3CCC4=CC(=O)CCC4=C3C=C[C@@]21C
inactive: [4] | [8]
active: [2] 16.8 µM | [3] 10.6 µM

O=C(NC(=O)c1c(F)cccc1F)Nc1cc(Cl)c(Oc2ncc(C(F)(F)F)cc2Cl)c(Cl)c1
inactive: [7] | [8]
active: [1] 1.17 µM | [2] 2.08 µM | [3] 1.65 µM

O=S1(=O)OC(c2cc(Br)c(O)c(Br)c2)(c2cc(Br)c(O)c(Br)c2)c2ccccc21
inactive: [4] | [7]
active: [1] 31.5 µM | [2] 28.1 µM | [3] 25 µM | [8] 62.8 µM
